Laboratory results from PubChem BioAssay (EPA / NIEHS).
The source holds several records for some structures; these can differ, active in one and inactive in another. The source made the active and inactive calls. How the source made its calls: active means hit-call score of the fitted dose curve at least 0.9, where 1 is the maximum; inactive means score below 0.9.

System: not listed separately
Assay: ATG_M_19_CIS: Attagene CIS-FACTORIAL HepG2 Assay for M19 Transcription Factor (Internal Marker) (AID 2282939)
Details: HepG2 Attagene CIS-FACTORIAL M19 internal marker reporter; actives raise or lower the signal
Outline: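 HepG2 cells transiently transfected with cis-regulated multiple reporter transcription units were dosed for 24 h; reporter mRNA was quantified by RT-PCR, 6-FAM primer-extension labelling, HpaI digestion and capillary electrophoresis, with bidirectional fitting against DMSO baseline.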

| SMILES | outcome |
| --- | --- |
| CCC(C)c1nccnc1OC (configuration not stated) | inactive |
| CCCCCCCCCC=CCC1CC(=O)OC1=O (configuration not stated) | inactive |
| CCCCCCCCCCCC(=O)O | inactive |
| C[C@]12CC[C@@H]3c4ccc(O)cc4CC[C@H]3[C@@H]1C[C@@H](O)[C@@H]2O | inactive |
| CC(=O)Nc1ccc(O)cc1 | inactive |
| O=C(O)C(=O)O | inactive |
| O=S(=O)(O)c1ccc2cc(O)ccc2c1 | inactive |
| Cc1ccc(C)c(S(=O)(=O)O)c1 | inactive |
| CCCCCCCCCCCCCCCC(=O)OC | inactive |
| CCC(C)c1ccccc1O (configuration not stated) | inactive |
| CC(C)[C@@H]1CC[C@@H](C)C[C@H]1O | inactive |
| O=C1NS(=O)(=O)c2ccccc21 | inactive |
| CN(C)c1ccc(C(=C2C=CC(=[N+](C)C)C=C2)c2ccccc2)cc1 | inactive |
| O=C(F)C(F)(F)C(F)(F)C(F)(F)C(=O)F | inactive |
| CC(=O)CC(C)C | inactive |
| CCCCCCCCCCCC | inactive |
| CCCCC=O | inactive |
| OCC(CO)(CBr)CBr | inactive |
| CCCCC(CC)C(=O)O (configuration not stated) | inactive |

| SMILES | outcome |
| --- | --- |
| Cc1ccc(S(=O)(=O)O)cc1 | inactive |
| CCCCCCCCCCCCCCC | inactive |
| NS(=O)(=O)O | inactive |
| CNNCc1ccc(C(=O)NC(C)C)cc1 | inactive |
| C=CCOCC(CO)(CO)CO | inactive |
| O=C(c1ccccc1)c1ccccc1 | inactive |
| CCCC=O | inactive |
| Cc1[nH]nc2c1N=C(c1ccccc1Cl)c1cc([N+](=O)[O-])ccc1N2 | inactive |
| CC(C)c1c(C(=O)Nc2ccccc2)c(-c2ccccc2)c(-c2ccc(F)cc2)n1CC[C@@H](O)C[C@@H](O)CC(=O)O | inactive |
| O=C(CCCN1CCC(O)(c2ccc(Cl)cc2)CC1)c1ccc(F)cc1 | inactive |
| O=C(OC(=O)C(F)(F)C(F)(F)F)C(F)(F)C(F)(F)F | inactive |
| CCC1CO1 (configuration not stated) | inactive |
| O=C(NO)c1ccccc1 | inactive |
| CS(=O)(=O)c1ccc([C@@H](CC2CCCC2)C(=O)Nc2cnccn2)cc1Cl | inactive |
| O=S(=O)(O)c1ccccc1 | inactive |
| CC(C)C=O | inactive |
| c1cnc2c(c1)ccc1cccnc12 | inactive |
| c1cc[nH]c1 | inactive |
| CC(O)COc1ccccc1 (configuration not stated) | inactive |

System: not listed separately
Assay: ATG_ERE_CIS: Attagene CIS-FACTORIAL HepG2 Assay for Estrogen Response Element (ERE) (AID 2282940)
Details: HepG2 ERE cis-reporter, Attagene RNA transcript; actives raise or lower the signal
Outline: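 HepG2 cells transiently transfected with cis-promoter-driven multiplexed reporter transcription units report endogenous TF activity. After 24 h compound exposure, reporter mRNA is quantified by RT-PCR with capillary electrophoresis fluorescence; bidirectional fitting versus DMSO baseline.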

| SMILES | outcome |
| --- | --- |
| CCC(C)c1nccnc1OC (configuration not stated) | inactive |
| CCCCCCCCCCCCCCCC(=O)OC | inactive |
| O=C(F)C(F)(F)C(F)(F)C(F)(F)C(=O)F | inactive |
| C=CCOCC(CO)(CO)CO | inactive |
| O=C(OC(=O)C(F)(F)C(F)(F)F)C(F)(F)C(F)(F)F | inactive |
| c1cc[nH]c1 | inactive |

System: not listed separately
Assay: ATG_Ets_CIS: Attagene CIS-FACTORIAL HepG2 Assay for human Erythroblast Transformation Specific (ETS) (AID 2282941)
Details: HepG2 ETS cis-reporter transcription; AC50: actives raise or lower the signal unless noted; outcome: actives raise or lower the signal unless noted
Outline: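 HepG2 cells transiently transfected with cis-promoter reporter transcription units were dosed for 24 h; reporter mRNA was measured by RT-PCR, 6-FAM primer extension, HpaI digestion and capillary electrophoresis, with bidirectional fitting against DMSO baseline.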

| SMILES | outcome | AC50 |
| --- | --- | --- |
| CCC(C)c1nccnc1OC (configuration not stated) | inactive | – |
| CCCCCCCCCC=CCC1CC(=O)OC1=O (configuration not stated) | inactive | – |
| CCCCCCCCCCCC(=O)O | inactive | – |
| C[C@]12CC[C@@H]3c4ccc(O)cc4CC[C@H]3[C@@H]1C[C@@H](O)[C@@H]2O | inactive | – |
| CC(=O)Nc1ccc(O)cc1 | inactive | – |
| O=C(O)C(=O)O | inactive | – |
| O=S(=O)(O)c1ccc2cc(O)ccc2c1 | inactive | – |
| Cc1ccc(C)c(S(=O)(=O)O)c1 | inactive | – |
| CCCCCCCCCCCCCCCC(=O)OC | inactive | – |
| CCC(C)c1ccccc1O (configuration not stated) | inactive | – |
| CC(C)[C@@H]1CC[C@@H](C)C[C@H]1O | inactive | – |
| O=C1NS(=O)(=O)c2ccccc21 | inactive | – |
| CN(C)c1ccc(C(=C2C=CC(=[N+](C)C)C=C2)c2ccccc2)cc1 | inactive | 10.1 µM (active) |
| O=C(F)C(F)(F)C(F)(F)C(F)(F)C(=O)F | inactive | – |
| CC(=O)CC(C)C | inactive | – |
| CCCCCCCCCCCC | inactive | – |
| CCCCC=O | inactive | – |
| OCC(CO)(CBr)CBr | inactive | – |
| CCCCC(CC)C(=O)O (configuration not stated) | inactive | – |

| SMILES | outcome | AC50 |
| --- | --- | --- |
| Cc1ccc(S(=O)(=O)O)cc1 | inactive | – |
| CCCCCCCCCCCCCCC | inactive | – |
| NS(=O)(=O)O | inactive | – |
| CNNCc1ccc(C(=O)NC(C)C)cc1 | inactive | – |
| C=CCOCC(CO)(CO)CO | inactive | – |
| O=C(c1ccccc1)c1ccccc1 | inactive | – |
| CCCC=O | inactive | – |
| Cc1[nH]nc2c1N=C(c1ccccc1Cl)c1cc([N+](=O)[O-])ccc1N2 | inactive | – |
| CC(C)c1c(C(=O)Nc2ccccc2)c(-c2ccccc2)c(-c2ccc(F)cc2)n1CC[C@@H](O)C[C@@H](O)CC(=O)O | inactive | – |
| O=C(CCCN1CCC(O)(c2ccc(Cl)cc2)CC1)c1ccc(F)cc1 | inactive | – |
| O=C(OC(=O)C(F)(F)C(F)(F)F)C(F)(F)C(F)(F)F | inactive | – |
| CCC1CO1 (configuration not stated) | inactive | – |
| O=C(NO)c1ccccc1 | inactive | – |
| CS(=O)(=O)c1ccc([C@@H](CC2CCCC2)C(=O)Nc2cnccn2)cc1Cl | inactive | – |
| O=S(=O)(O)c1ccccc1 | inactive | – |
| CC(C)C=O | inactive | – |
| c1cnc2c(c1)ccc1cccnc12 | inactive | – |
| c1cc[nH]c1 | inactive | – |
| CC(O)COc1ccccc1 (configuration not stated) | inactive | – |

Target: Hepatocyte nuclear factor 3-beta (Homo sapiens) (UniProt Q9Y261)
Assay: ATG_FoxA2_CIS: Attagene CIS-FACTORIAL HepG2 Assay for human Forkhead box A2 (FOXA2) (AID 2282942)
Details: HepG2 cis-reporter transcription factor activity, 24 h; actives raise or lower the signal
Outline: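 Endogenous transcription factor activity was read in HepG2 cells carrying transiently transfected cis-promoter reporter units. After 24 h dosing, reporter mRNA was quantified by RT-PCR and capillary electrophoresis, and values fitted bidirectionally versus DMSO.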

Chain of Hepatocyte nuclear factor 3-beta (Homo sapiens) (Q9Y261 whole entry, looked up): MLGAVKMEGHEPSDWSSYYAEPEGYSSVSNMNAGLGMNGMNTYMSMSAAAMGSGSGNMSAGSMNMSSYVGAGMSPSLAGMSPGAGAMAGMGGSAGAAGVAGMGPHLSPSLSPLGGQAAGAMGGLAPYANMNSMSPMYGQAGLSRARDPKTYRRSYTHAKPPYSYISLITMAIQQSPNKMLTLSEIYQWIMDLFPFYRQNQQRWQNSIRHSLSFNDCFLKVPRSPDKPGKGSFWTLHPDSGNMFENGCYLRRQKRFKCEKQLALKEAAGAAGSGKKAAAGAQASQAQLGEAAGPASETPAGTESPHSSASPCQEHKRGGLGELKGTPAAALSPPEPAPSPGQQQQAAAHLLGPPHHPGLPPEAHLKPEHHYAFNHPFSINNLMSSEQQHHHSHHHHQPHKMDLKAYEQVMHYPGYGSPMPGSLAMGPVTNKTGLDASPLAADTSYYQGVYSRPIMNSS

| SMILES | outcome | AC50 |
| --- | --- | --- |
| CCC(C)c1nccnc1OC (configuration not stated) | inactive | – |
| CCCCCCCCCC=CCC1CC(=O)OC1=O (configuration not stated) | inactive | – |
| CCCCCCCCCCCC(=O)O | inactive | – |
| C[C@]12CC[C@@H]3c4ccc(O)cc4CC[C@H]3[C@@H]1C[C@@H](O)[C@@H]2O | inactive | – |
| CC(=O)Nc1ccc(O)cc1 | inactive | – |
| O=C(O)C(=O)O | inactive | – |
| O=S(=O)(O)c1ccc2cc(O)ccc2c1 | inactive | – |
| Cc1ccc(C)c(S(=O)(=O)O)c1 | inactive | – |
| CCCCCCCCCCCCCCCC(=O)OC | inactive | – |
| CCC(C)c1ccccc1O (configuration not stated) | inactive | – |
| CC(C)[C@@H]1CC[C@@H](C)C[C@H]1O | inactive | – |
| O=C1NS(=O)(=O)c2ccccc21 | inactive | – |
| CN(C)c1ccc(C(=C2C=CC(=[N+](C)C)C=C2)c2ccccc2)cc1 | inactive | 1.51 µM (active) |
| O=C(F)C(F)(F)C(F)(F)C(F)(F)C(=O)F | inactive | – |
| CC(=O)CC(C)C | inactive | – |
| CCCCCCCCCCCC | inactive | – |
| CCCCC=O | inactive | – |
| OCC(CO)(CBr)CBr | inactive | – |
| CCCCC(CC)C(=O)O (configuration not stated) | inactive | – |

| SMILES | outcome | AC50 |
| --- | --- | --- |
| Cc1ccc(S(=O)(=O)O)cc1 | inactive | – |
| CCCCCCCCCCCCCCC | inactive | – |
| NS(=O)(=O)O | inactive | – |
| CNNCc1ccc(C(=O)NC(C)C)cc1 | inactive | – |
| C=CCOCC(CO)(CO)CO | inactive | – |
| O=C(c1ccccc1)c1ccccc1 | inactive | – |
| CCCC=O | inactive | – |
| Cc1[nH]nc2c1N=C(c1ccccc1Cl)c1cc([N+](=O)[O-])ccc1N2 | inactive | – |
| CC(C)c1c(C(=O)Nc2ccccc2)c(-c2ccccc2)c(-c2ccc(F)cc2)n1CC[C@@H](O)C[C@@H](O)CC(=O)O | inactive | – |
| O=C(CCCN1CCC(O)(c2ccc(Cl)cc2)CC1)c1ccc(F)cc1 | inactive | – |
| O=C(OC(=O)C(F)(F)C(F)(F)F)C(F)(F)C(F)(F)F | inactive | – |
| CCC1CO1 (configuration not stated) | inactive | – |
| O=C(NO)c1ccccc1 | inactive | – |
| CS(=O)(=O)c1ccc([C@@H](CC2CCCC2)C(=O)Nc2cnccn2)cc1Cl | inactive | – |
| O=S(=O)(O)c1ccccc1 | inactive | – |
| CC(C)C=O | inactive | – |
| c1cnc2c(c1)ccc1cccnc12 | inactive | – |
| c1cc[nH]c1 | inactive | – |
| CC(O)COc1ccccc1 (configuration not stated) | inactive | – |
